Laboratory results taken from PubChem BioAssay AID1159580 (chemical genetic matrix, 2015).
Values joined by “and” are separate entries in the source; they are usually repeats but may differ in a detail not shown here. Equal values may be shown once. Screen size: about 5,500 compounds; about 2,000 (36%) were called active. Roughly 18% stayed inconclusive and do not appear here. Cut-off read from the data, not from the text of the source: active = normalized growth mostly below about 0.91 (no sharp cut-off); inconclusive = no clear call, values can overlap the other calls; inactive = mostly above about 0.92. The list shows a part of the results.

Experiment: chemical genetic growth profiling, strain panel (AID 1159580);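 note: tested at 20 µM; growth read once vehicle control cultures reached saturation at 30 °C; 1 = growth at the plate median or of vehicle wells; lower values mean less growth of the strain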
Details: S. cerevisiae deletion strains, growth OD

Measured: normalized growth

O=C(O)c1nc2cc(Cl)c(Cl)cc2[nH]c1=O
inactive: locus YAL013W, strain DEP1, active compounds read low 1.02 | locus YAL021C, strain ccr4, active compounds read low 0.995 | locus YAL026C, strain drs2, active compounds read low 1.03 | locus YAL030W, strain snc1, active compounds read low 1.01 | locus YBL061C, strain skt5, active compounds read low 1.01 | locus YBR009C, strain hhf1, active compounds read low 1.04 | locus YBR021W, strain FUR4, active compounds read low 1.02 | locus YBR023C, strain chs3, active compounds read low 1.03 | locus YBR171W, strain sec66, active compounds read low 1.04 | locus YBR229C, strain ROT2, active compounds read low 1.01 | locus YBR231C, strain swc5, active compounds read low 1.02 | locus YBR279W, strain paf1, active compounds read low 1.01 | locus YCL011C, strain gbp2, active compounds read low 1.02 | locus YCL016C, strain dcc1, active compounds read low 1.01 | locus YCL029C, strain bik1, active compounds read low 0.99 | locus YCL061C, strain MRC1, active compounds read low 1.03 | locus YCL069W, strain vba3, active compounds read low 1.01 | locus YCR088W, strain abp1, active compounds read low 1.01 | locus YDL005C, strain med2, active compounds read low 1.02 | locus YDL035C, strain GPR1, active compounds read low 1.01 | locus YDL040C, strain nat1, active compounds read low 0.995 | locus YDL074C, strain BRE1, active compounds read low 1.03 | locus YDL101C, strain DUN1, active compounds read low 1.02 | locus YDL134C, strain PPH21, active compounds read low 1 | locus YDL185W, strain tfp1, active compounds read low 0.956 | locus YDL192W, strain arf1, active compounds read low 0.993 | locus YDR001C, strain nth1, active compounds read low 1.01 | locus YDR069C, strain doa4, active compounds read low 1.04 | locus YDR101C, strain arx1, active compounds read low 1.01 | locus YDR137W, strain rgp1, active compounds read low 0.974 | locus YDR150W, strain NUM1, active compounds read low 0.978 | locus YDR159W, strain sac3, active compounds read low 1.01 | locus YDR162C, strain NBP2, active compounds read low 1.03 | locus YDR195W, strain ref2 1.04 | locus YDR297W, strain sur2, active compounds read low 1.01 | locus YDR318W, strain mcm21, active compounds read low 0.994 | locus YDR334W, strain swr1, active compounds read low 1.02 | locus YDR335W, strain msn5, active compounds read low 1.02 | locus YDR388W, active compounds read low 1.01 | locus YDR392W, strain spt3, active compounds read low 0.968 | locus YDR502C, strain sam2, active compounds read low 1.01 | locus YEL003W, strain gim4, active compounds read low 1.03 | locus YEL037C, strain rad23, active compounds read low 1.02 | locus YEL061C, strain CIN8 (second series), active compounds read low 1.02 | locus YEL061C, strain CIN8, active compounds read low 0.998 | locus YER015W, strain faa2, active compounds read low 1.01 | locus YER016W, strain bim1, active compounds read low 1.01 | locus YER110C, active compounds read low 0.992 | locus YER111C, strain swi4, active compounds read low 1.03 | locus YER155C, strain BEM2 (second series), active compounds read low 1.03 | locus YER155C, strain BEM2, active compounds read low 0.996 | locus YER167W, strain BCK2, active compounds read low 1 | locus YFR010W, strain ubp6, active compounds read low 1.03 | locus YGL078C, strain dbp3, active compounds read low 0.992 | locus YGL086W, strain mad1, active compounds read low 0.979 | locus YGL167C, strain pmr1, active compounds read low 1.01 | locus YGL173C, strain kem1, active compounds read low 1.02 | locus YGL227W, strain vid30, active compounds read low 1.02 | locus YGL240W, strain doc1, active compounds read low 1.03 | locus YGL248W, strain PDE1, active compounds read low 1.01 | locus YGL253W, strain hxk2, active compounds read low 1.03 | locus YGR078C, strain PAC10, active compounds read low 1.03 | locus YGR135W, strain pre9, active compounds read low 1.02 | locus YGR229C, strain SMI1, active compounds read low 1.07 | locus YGR252W, strain gcn5, active compounds read low 1 | locus YHR013C, strain ard1, active compounds read low 0.994 | locus YHR027C, strain rpn1, active compounds read low 1.02 | locus YHR030C, strain SLT2, active compounds read low 0.995 and 0.994 | locus YHR079C, strain IRE1 (second series), active compounds read low 0.997 | locus YHR079C, strain IRE1, active compounds read low 0.999 | locus YHR094C, strain hxt1, active compounds read low 0.983 | locus YHR129C, strain ARP1, active compounds read low 1.01 | locus YHR142W, strain chs7, active compounds read low 0.984 | locus YHR200W, strain rpn10, active compounds read low 0.99 | locus YIL066C, strain RNR3, active compounds read low 1 | locus YIL073C, strain SPO22, active compounds read low 0.946 | locus YIR030C, strain dcg1, active compounds read low 0.992 | locus YJL092W, strain hpr5, active compounds read low 1.02 | locus YJL095W, strain BCK1 (second series), active compounds read low 1 | locus YJL095W, strain BCK1, active compounds read low 1.05 and 0.986 | locus YJL115W, strain asf1, active compounds read low 1.02 | locus YJL129C, strain trk1, active compounds read low 1.01 | locus YJL134W, strain LCB3, active compounds read low 0.994 | locus YJL154C, strain vps35, active compounds read low 1 | locus YJL164C, strain tpk1, active compounds read low 0.999 | locus YJL166W, strain qcr8, active compounds read low 1.02 | locus YJL168C, strain set2, active compounds read low 1.01 | locus YJL187C, strain SWE1 (second series), active compounds read low 1.01 | locus YJL187C, strain SWE1, active compounds read low 1.02 | locus YJR043C, strain POL32, active compounds read low 1.02 | locus YJR066W, strain TOR1, active compounds read low 0.985
